Laboratory results published in PubChem BioAssay (Tox21).
Results filed as inconclusive are left out. Calls of active or inactive are those of the source. Unless noted, the call rests on the fitted dose curve; in most records, active means well fitted curve in the direction sought with a large enough effect in the repeat runs; inconclusive means weak or mixed curves; inactive means no such curve, though single readings can be large; an effect the other way counts as inactive or inconclusive.

Key:
[1] = qHTS assay to identify small molecule agonists of the hypoxia (HIF-1) signaling pathway - cell viability counter screen (AID 1224844; calls by dose curve; further: nearly all actives have a fitted effect of over 50% in size; further: potency means the concentration at half of the fitted maximal effect)
Procedure, shortened: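 Luminescent ATP content (CellTiter-Glo, 30 min, room temperature) served as the viability measure in HRE-bla ME-180 cells exposed to compounds for 17 hrs in low-serum medium (0.5% dialyzed FBS).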

[2] = qHTS assay to identify small molecule agonists of the hypoxia (HIF-1) signaling pathway (AID 1224846; active means well fitted activation curve with a large enough effect in the signal ratio in the repeat runs, not every such curve was filed as active; the % refers to the signal ratio)
Procedure, shortened: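 Measured by blue/green FRET after loading CCF4-AM: beta-lactamase expressed from a hypoxia response element in ME-180 cells. Test agents were delivered in DMSO and left 17 hrs; cells had been plated 5 hrs earlier in low-serum (0.5% dialyzed FBS) medium.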

[3] = qHTS RealTime-Glo MT Cell Viability Assay in HepG2 cells - 24 hour (AID 1224867); further: nearly all actives have a fitted effect of over 50% in size; further: potency means the concentration at half of the fitted maximal effect
Procedure, shortened: (§1)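 Real-time, nonlytic viability: 600 HepG2 cells/well mixed with NanoLuc enzyme plus prosubstrate; 5 h settle, compound (DMSO) added by pintool; luminescence monitored over 40 h at 37 C.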

[4] = A CellTox Green Cytotoxicity Assay to monitor cytotoxicity in HEK293 cells - 0 hour (AID 1224869); further: nearly all actives have a fitted effect of over 50% in size
Procedure, shortened: (§2)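 Each value comes from one timepoint of a single continuous run in which HEK293 cells with CellTox Green were exposed to compound for up to 40 h at 37 C, dye fluorescence rising with cell death.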

[5] = qHTS RealTime-Glo MT Cell Viability Assay in HepG2 cells - 40 hour (AID 1224870); further: nearly all actives have a fitted effect of over 50% in size; further: potency means the concentration at half of the fitted maximal effect
Procedure, shortened: (§3)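 Real-time viability: cells seeded at 600 per well together with NanoLuc and cell-permeant prosubstrate, compounds added after 5 h incubation. Luminescence tracked at 0, 8, 16, 24, 32 and 40 h of exposure.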

[6] = A CellTox Green Cytotoxicity Assay to monitor cytotoxicity in HEK293 cells - 40 hour (AID 1224871); further: nearly all actives have a fitted effect of over 45% in size
Procedure, shortened: as §2

[7] = qHTS RealTime-Glo MT Cell Viability Assay in HEK293 cells - 16 hour (AID 1224872); further: nearly all actives have a fitted effect of over 50% in size; further: potency means the concentration at half of the fitted maximal effect; on activity change, negative = cytotoxicity: top concentration of the series differs between compounds
Procedure, shortened: (§4)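 Cells + reagent dispensed (600 cells/well, HEK293) → 5 h at 37 C/5% CO2 → 23 nL compound in DMSO pinned → 40 h at 37 C → luminescence read at 0, 8, 16, 24, 32, 40 h.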

[8] = qHTS RealTime-Glo MT Cell Viability Assay in HepG2 cells - 8 hour (AID 1224873); further: nearly all actives have a fitted effect of over 55% in size
Procedure, shortened: as §3

[9] = A CellTox Green Cytotoxicity Assay to monitor cytotoxicity in HEK293 cells - 24 hour (AID 1224875); further: nearly all actives have a fitted effect of over 45% in size
Procedure, shortened: as §2

[10] = A CellTox Green Cytotoxicity Assay to monitor cytotoxicity in HepG2 cells - 16 hour (AID 1224876); further: nearly all actives have a fitted effect of over 45% in size
Procedure, shortened: (§5)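 Continuous culture of HepG2 cells with a membrane-impermeant DNA dye; rising fluorescence marks dead cells. Compound exposure lasted up to 40 h at 37 C, with reads every 8 h from 0 h.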

[11] = qHTS RealTime-Glo MT Cell Viability Assay in HepG2 cells - 32 hour (AID 1224877); further: nearly all actives have a fitted effect of over 55% in size; further: potency means the concentration at half of the fitted maximal effect
Procedure, shortened: as §1

[12] = A CellTox Green Cytotoxicity Assay to monitor cytotoxicity in HepG2 cells - 24 hour (AID 1224878); further: nearly all actives have a fitted effect of over 45% in size
Procedure, shortened: as §5

[13] = A CellTox Green Cytotoxicity Assay to monitor cytotoxicity in HepG2 cells - 40 hour (AID 1224879); further: nearly all actives have a fitted effect of over 40% in size; further: potency means the concentration at half of the fitted maximal effect
Procedure, shortened: as §5

[14] = qHTS RealTime-Glo MT Cell Viability Assay in HEK293 cells - 0 hour (AID 1224880)
Procedure, shortened: (§6)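 qHTS format; HEK293 cells with NanoLuc/prosubstrate reagent, 37 C/5% CO2 for 5 h pre-dosing; compounds 23 nL in DMSO; luminescence at each time point reflects viable cells.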

[15] = qHTS assay to identify small molecule agonists of H2AX (AID 1224845; active means well fitted activation curve with a large enough effect in the signal ratio in the repeat runs, not every such curve was filed as active; the % refers to the signal ratio)
Procedure, shortened: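 Phospho-H2AX Ser139 measured by HTRF (ex 320 nm; em 665 and 620 nm) after 24 hr antibody incubation. Compounds, 15 concentrations, 0.76% DMSO, were applied to CHO-K1 cells for 3hr at 37C before lysis.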

[16] = qHTS assay to identify small molecule antagonists of the estrogen related receptor (ERR) signaling pathway from Tox21 library (AID 1224848); further: nearly all actives have a fitted effect of over 50% in size; further: potency means the concentration at half of the fitted maximal effect
Procedure, shortened: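 Antagonist-mode screen of the Tox21 10K library in an NTP-provided ERR reporter cell line; 18 h compound exposure at 37 C, luminescence measured with ONE-Glo.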

[17] = qHTS assay to identify small molecule agonists of the estrogen related receptor (ERR) signaling pathway from Tox21 library (AID 1224849; calls by dose curve; further: nearly all actives have a fitted effect of over 15% in size); settings: ERR reporter cell line, ONE-Glo luciferase, 18 h; at 92.4 µM (top of the series) unless noted
Procedure, shortened: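 We plated ERR reporter cells, waited 6 h, added compounds in DMSO by pin tool and incubated them 18 h at 37 C. ONE-Glo was then added and luminescence read after 30 min.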

[18] = qHTS RealTime-Glo MT Cell Viability Assay in HEK293 cells - 32 hour (AID 1224868)
Procedure, shortened: as §4

[19] = qHTS assay to identify small molecule agonists of H2AX - cell viability counter screen (AID 1224847; calls by dose curve; further: nearly all actives have a fitted effect of over 30% in size; further: potency means the concentration at half of the fitted maximal effect;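 on activity change, negative = cytotoxicity: wild-type CHO-K1 cells; top concentration of the series differs between compounds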)
Procedure, shortened: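 After overnight plating of 1000 CHO-K1 cells per well, a 15-concentration compound series was applied for 3 hr at 37C. Luminescence from CellTiter-Glo, read following 30 min at room temperature, reflected cell viability.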

[20] = qHTS RealTime-Glo MT Cell Viability Assay in HEK293 cells - 40 hour (AID 1224874); settings: RealTime-Glo luminescence; max response: stronger effect = lower value; further: nearly all actives have a fitted effect of over 50% in size
Procedure, shortened: as §6
On the % scale 0 is the no-effect control and ±100 the full control effect.

OCC(CBr)(CBr)CBr
inactive: Potency [1] | outcome [2] | Potency [3] | Potency [4] | Potency [5] | Potency [6] | Potency [7] | outcome [8] | Potency [9] | Potency [10] | Potency [11] | Potency [12] | Potency [13] | outcome [14]

CC1=C2[C@H](/C=C(\C)C(=O)O)CC[C@@H](C)[C@H]2CC1
inactive: Potency [15] | outcome [2] | activity change, positive = activation [17] -46% | Potency [3] | Potency [5] | outcome [8] | Potency [10] | Potency [11] | Potency [12] | Potency [13] | outcome [14]
active: Potency [16] 56.5 µM | Potency [7] 36 µM

C=CCCC=C
inactive: outcome [2] | Potency [16] | activity change, positive = activation [17] 2.68% | Potency [3] | Potency [18] | Potency [4] | Potency [5] | Potency [6] | Potency [7] | outcome [8] | Potency [9] | Potency [10] | Potency [11] | Potency [12] | Potency [13] | outcome [14]

Nc1ccc(Oc2ccc(N)c(N)c2)cc1
inactive: Potency [1] | outcome [2] | Potency [19] | Potency [16] | Potency [3] | Potency [4] | Potency [5] | Potency [6] | Potency [9] | Potency [10] | Potency [11]
active: activity change, positive = activation [17] 53.1%

O=C(O)CN(CCN(CC(=O)O)CC(=O)O)CCN(CC(=O)O)CC(=O)O
inactive: activity change, negative = cytotoxicity [1] -7.94% [at 15.8 µM] | activation (H2AX phosphorylation) [15] 1.06% [at 31.6 µM] | activity, negative = inhibition [16] 11.2% [at 19 µM] | activity change, positive = activation [17] 5.66% [at 19 µM] | activity change, negative = cytotoxicity [3] 0.5% [at 15.8 µM] | activity change, negative = cytotoxic [5] 0.22% [at 15.8 µM] | cytotoxicity increase [6] 19.7% [at 15.8 µM] | viability change, negative = cytotoxic [8] -0.356% [at 15.8 µM] | activity change [9] 15.9% [at 15.8 µM, stronger effect = higher value] | activity change, negative = cytotoxic [11] 0.371% [at 15.8 µM] | cytotoxicity [12] 28.9% [at 15.8 µM] | cytotoxicity increase [13] 29.3% [at 15.8 µM] | activity change, negative = cytotoxicity [14] 6.1% [at 15.8 µM]

CC(C)O
inactive: Potency [19] | Potency [18] | Potency [4] | Potency [5] | Potency [6] | Potency [7] | outcome [8] | max response [20] -1.12% | Potency [9] | Potency [10] | Potency [12] | Potency [13] | outcome [14]

CCCOc1ccc2c(c1)CC[C@@H]1[C@@H]2CC[C@]2(C)C(OC)CC[C@@H]12 (stereo partly drawn)
inactive: Potency [1] | Potency [15] | Potency [16] | Potency [3] | Potency [18] | Potency [4] | Potency [5] | Potency [6] | Potency [7] | outcome [8] | max response [20] 6.13% | Potency [9] | Potency [11] | Potency [12] | outcome [14]

CC1=NN(c2cc(Cl)c(S(=O)(=O)O)cc2Cl)C(=O)C1N=Nc1ccc(S(=O)(=O)O)cc1 (stereo not drawn)
inactive: Potency [1] | outcome [2] | Potency [19] | Potency [18] | Potency [4] | Potency [5] | Potency [6] | Potency [7] | outcome [8] | max response [20] 4.23% | Potency [9] | Potency [11]

CCCCNC(=S)NCCCC
active: Potency [16] 68.6 µM
inactive: Potency [15] | outcome [2] | Potency [19] | Potency [3] | Potency [18] | Potency [4] | Potency [5] | Potency [6] | Potency [7] | outcome [8] | max response [20] -21.7% | Potency [9] | Potency [10] | Potency [12] | outcome [14]

CN1CCN(c2c(F)cc3c(=O)c(C(=O)O)cn4c3c2SCC4)CC1
inactive: Potency [1] | outcome [2] | Potency [19] | Potency [18] | Potency [4] | Potency [5] | Potency [6] | Potency [7] | outcome [8] | Potency [9] | Potency [10] | Potency [11] | Potency [12] | Potency [13] | outcome [14]

CC1CN(c2ccccc2)NC1=O (stereo not drawn)
inactive: Potency [1] | outcome [2] | Potency [3] | Potency [18] | Potency [4] | Potency [5] | Potency [6] | Potency [7] | outcome [8] | max response [20] -13.5% | Potency [9] | Potency [10] | Potency [11] | Potency [12] | Potency [13] | outcome [14]

ICCc1ccccc1
inactive: Potency [19] | Potency [18] | Potency [4] | Potency [7] | outcome [8] | Potency [10] | Potency [12] | Potency [13] | outcome [14]
active: Potency [3] 19.1 µM | Potency [5] 9.57 µM | Potency [11] 12.1 µM

CN(CCCN1c2ccccc2CCc2ccccc21)CC(=O)c1ccc(Cl)cc1
inactive: Potency [15] | outcome [2] | Potency [19] | Potency [3] | Potency [18] | Potency [4] | Potency [5] | Potency [6] | Potency [7] | outcome [8] | max response [20] -24.7% | Potency [9] | Potency [10] | Potency [11] | Potency [12] | outcome [14]
active: Potency [13] 21.3 µM

Cc1nc(N)nc(N)c1-c1ccc(Cl)c(Cl)c1
active: Potency [19] 1.24 µM | Potency [16] 0.944 µM
inactive: Potency [1] | outcome [2] | activity change, positive = activation [17] -56.5% [at 42.5 µM] | Potency [3] | Potency [4] | Potency [5] | Potency [6] | Potency [7] | outcome [8] | Potency [9] | Potency [12] | Potency [13] | outcome [14]

CC(C)C1=CC2=CC[C@@H]3[C@](C)(CCC[C@@]3(C)C(=O)O)[C@H]2CC1
inactive: Potency [15] | Potency [18] | Potency [4] | Potency [5] | Potency [6] | Potency [7] | outcome [8] | max response [20] 3.7% | Potency [9] | Potency [10] | Potency [11] | Potency [12] | outcome [14]
active: Potency [1] 43.6 µM

CCOc1ccc2nc(N)sc2c1
inactive: Potency [1] | outcome [2] | Potency [16] | Potency [3] | Potency [18] | Potency [5] | Potency [6] | Potency [7] | outcome [8] | max response [20] -4.71% | Potency [9] | Potency [10] | Potency [11] | Potency [12]
active: activity change, positive = activation [17] 78%
